# Data published in patent US20250354175, “ATTP MV4-DERIVED SITE-SPECIFIC RECOMBINATION AND ITS USE FOR INTEGRATION OF SEQUENCE OF INTEREST” (INSTITUT NATIONAL DE RECHERCHE POUR L'AGRICULTURE, …, published 2025).
# Target: T1, mv4Int (369 aa integrase) (Lactobacillus delbrueckii bacteriophage …)
# T1 chain: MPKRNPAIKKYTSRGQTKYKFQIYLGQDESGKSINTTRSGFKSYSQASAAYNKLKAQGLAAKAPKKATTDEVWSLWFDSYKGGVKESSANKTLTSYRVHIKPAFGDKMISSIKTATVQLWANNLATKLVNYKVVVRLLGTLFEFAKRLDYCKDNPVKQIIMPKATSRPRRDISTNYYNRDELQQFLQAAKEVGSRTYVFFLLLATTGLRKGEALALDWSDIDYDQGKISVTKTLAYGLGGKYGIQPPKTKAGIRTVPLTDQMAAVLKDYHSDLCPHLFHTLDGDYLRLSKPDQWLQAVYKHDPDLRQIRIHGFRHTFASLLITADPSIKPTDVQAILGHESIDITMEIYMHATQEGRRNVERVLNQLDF
# Assay: cleavage_in_vitro; recombination with attP sharing same overlap
# Settings: tags: expressed from pET15b; label: Cy3; dsDNA, one strand shown
sequence,measurement,value
TCAAATAAGGTTTTCTCCTTAATAAGGTCAAATGGTATC,binding signal,15 fold decrease vs WT
